Screens (PubChem BioAssay)
Only some compounds are listed: those with a hit (about 2.5% of all), similar ones and a draw of the others.
GRK2 inh: compounds blocking aptamer binding on GRK2 – biochemical, human GRK2, bead flow cytometry, HTS, primary screen; 330,000 tested, 0.59% active; inhibition of aptamer binding, % at 10 µM; AID 488847, 2010; FAM-aptamer displacement from GRK2;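 active = inhibition of aptamer binding above 40%, roughly 3 SD of noise, on plates passing a quality check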;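 note: median bead fluorescence of bound FAM aptamer so fluorescent compounds give negative values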
MEKK2mut PB1 HTS: MEK5 binding signal on mutant MEKK2 PB1, primary screen, biochemical, multiplex bead flow cytometry, Alexa488-MEK5. Alexa488-MEK5 binding to MEKK2 mutant. percent response, % at 10 µM. 290,000 tested, 0.35% active; in the data active = percent response above about 24%, passing the limit was not always enough
MEKK3 PB1 HTS: modulators of MEKK3-MEK5 PB1 binding, primary screen, biochemical, wildtype MEKK3, multiplex bead flow cytometry, Alexa488-MEK5 | 290,000 tested, 1.4% active | bead-based flow cytometry, Alexa488-MEK5 binding to MEKK3; actives lie on both sides; 0 = blocked by unlabeled MEK5, 100 = vehicle | Mitogen-activated protein kinase kinase kinase 3 (Homo sapiens), Q99759 | AID 1529, 2009 | binding response (% of control), % at 10 µM;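 active = binding response more than 3 SD above or below the average of its plate-row segment, actives on both sides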;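 note: Alexa488 bead fluorescence after subtracting the streptavidin-only scavenger bead signal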
Target sequence (Q99759 whole entry, looked up): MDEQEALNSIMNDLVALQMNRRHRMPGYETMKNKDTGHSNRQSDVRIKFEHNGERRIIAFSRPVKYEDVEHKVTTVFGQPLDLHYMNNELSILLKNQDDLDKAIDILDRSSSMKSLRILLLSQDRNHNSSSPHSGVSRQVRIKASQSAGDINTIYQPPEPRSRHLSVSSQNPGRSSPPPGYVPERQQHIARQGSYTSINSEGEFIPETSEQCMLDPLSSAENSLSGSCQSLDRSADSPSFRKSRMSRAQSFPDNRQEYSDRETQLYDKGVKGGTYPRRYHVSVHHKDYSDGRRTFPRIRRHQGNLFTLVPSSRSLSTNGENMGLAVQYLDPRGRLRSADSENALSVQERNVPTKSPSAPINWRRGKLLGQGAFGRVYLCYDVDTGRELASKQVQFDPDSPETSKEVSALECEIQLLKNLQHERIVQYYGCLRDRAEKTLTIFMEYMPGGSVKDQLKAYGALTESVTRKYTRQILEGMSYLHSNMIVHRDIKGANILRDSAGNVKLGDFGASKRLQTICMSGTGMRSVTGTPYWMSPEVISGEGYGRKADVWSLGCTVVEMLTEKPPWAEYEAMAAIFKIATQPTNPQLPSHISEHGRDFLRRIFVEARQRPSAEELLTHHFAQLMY
MEKK2 WT-MEK5: modulators of MEK5 binding to wildtype MEKK2, primary screen, biochemical, multiplex bead flow cytometry, Alexa488-MEK5. Alexa488-MEK5 binding to MEKK2 WT; actives lie on both sides. binding response (% of control), % at 10 µM. 290,000 tested, 1.1% active. AID 1531, 2009; in the data active = binding response below about 67% or above about 130%
GRK2 CP1: GRK2 aptamer-displacing inhibitors, retest, confirmation, biochemical, cherry pick 1, bead flow cytometry; bead-bound GRK2, FAM-aptamer displacement; aptamer displacement, % at 10 µM; 2,000 tested, 4% active; shares compounds with GRK2 inh;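 active = aptamer displacement above 40%, near three times the noise of non-fluorescent compounds, on plates passing quality checks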;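 note: negative values mostly reflect intrinsic compound fluorescence rather than true enhancement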
Aptamer quench: counter-screen for GRK2 aptamer inhibitors: fluorescent aptamer quenchers | 110 tested, under 10 active | shares compounds with GRK2 inh | fluorescence change (kMESF span), kMESF (no concentration beside the values) | Fluorescent RNA aptamer beads, quenching, flow cytometry; hits give high values;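 active = compounds whose bead fluorescence drops by more than 37 kMESF across the dose range, marking them as dye quenchers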
FAM quench CP1: quenches fluorescent RNA aptamer, GRK2 hit artifact | 2,000 tested, under 10 active | fluorescence response (% of DMSO), % at 10 µM | shares compounds with GRK2 inh | Carboxyfluorescein RNA aptamer on beads, flow cytometry quenching; hits give low values;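 active = compounds that quench the bead-bound fluorescent RNA probe, cutting fluorescence to under half of the solvent control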;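 note: counterscreen run without GRK2 so only probe quenching by compound is measured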
FAM quench DR: quenchers of FAM-labeled RNA aptamer fluorescence, dose response, artefact control for GRK2 aptamer binding project, biochemical, powder set 1, flow cytometry. shares compounds with GRK2 inh. Bead-bound FAM RNA aptamer fluorescence quenching; hits give low values. fluorescence ratio to DMSO, % at 11.1 µM. 35 tested, under 10 active;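 active = compounds that dim the fluorescent label, raw bead signal shifting by over 33 units between lowest and highest dose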
Large screens that a line does not name were inactive (follow-up assays come after a bar, where shown).

Cc1ccccc1NC(=O)CSc1nnc(-c2ccco2)c(-c2ccco2)n1	none
CN1C(=O)C(=O)/C(=C(/O)c2ccccc2)C1c1ccc(Br)cc1 (stereo not given)	none
CC(=O)c1ccccc1NC(=O)COC(=O)Cc1cccc(C(F)(F)F)c1	none (no result: MEKK2mut PB1 HTS, MEKK3 PB1 HTS, MEKK2 WT-MEK5)
CCOc1ccc2nc(NC(=O)CCn3cccc3)sc2c1	none | GRK2 CP1 inactive | FAM quench CP1 inactive
O=C(Nc1cc(Cl)ccc1Cl)c1noc2c1CCCC2	none
COc1ccc(Sc2nc3ccccc3n3c(C(F)(F)F)nnc23)cc1	none
CCc1cccc(C)c1NC(=O)CSc1n[nH]c(N)n1	GRK2 inh 100 (no result: MEKK2mut PB1 HTS, MEKK3 PB1 HTS, MEKK2 WT-MEK5) | GRK2 CP1 inactive | FAM quench CP1 inactive
Cc1nc(C(=O)N2CCCC(N3CCN(c4ccccc4C)CC3)C2)cs1 (stereo not given)	none
CCCN=C1N(C)C[C@@H]2[C@@H]3C(=O)N(Cc4ccccc4)C(=O)[C@@H]3[C@](Cc3ccccc3)(C(=O)OC)N12	none (no result: MEKK2mut PB1 HTS, MEKK3 PB1 HTS, MEKK2 WT-MEK5)
C#CCn1c(=NC(=O)c2ccc(Cl)s2)sc2cccc(OC)c21	GRK2 inh 76 | GRK2 CP1 inactive | FAM quench CP1 inactive
COc1ccc(C(=O)NCC(=O)OCc2nc(N)nc(Nc3ccccc3C)n2)cc1	none (no result: MEKK2mut PB1 HTS, MEKK3 PB1 HTS, MEKK2 WT-MEK5)
CCN(Cc1ccccc1)C(=O)CCc1nc(CN2CCN(C(=O)c3ccc([N+](=O)[O-])cc3)CC2)no1	none
O=C(NCc1ccccn1)C1CCCN(Cc2cnn(-c3ccccc3)c2-n2cccc2)C1 (stereo not given)	none | GRK2 CP1 inactive | FAM quench CP1 inactive
O=C(CCS(=O)(=O)c1ccc(Br)s1)Nc1ccccc1Br	GRK2 inh 88.0 | GRK2 CP1 inactive | Aptamer quench inactive | FAM quench CP1 inactive | FAM quench DR inactive
Cn1cc(S(=O)(=O)N2CCOCC2)cc1C(=O)NCc1ccccc1Cl	none | GRK2 CP1 inactive | FAM quench CP1 inactive
Cc1cc(C)cc(OCC(=O)OCC(=O)c2cc(C)n(C3CC3)c2C)c1	none | GRK2 CP1 inactive | FAM quench CP1 inactive
COc1ccc(CNCCc2ccccc2)cc1OCC(N)=O	none
Cc1ccc(NC(=O)CN(C)C(=O)c2cccc(S(=O)(=O)NCc3ccccc3)c2)cc1	GRK2 inh 91 (no result: MEKK2mut PB1 HTS, MEKK3 PB1 HTS, MEKK2 WT-MEK5) | GRK2 CP1 inactive | FAM quench CP1 inactive
N/C(Cn1cncn1)=N\NC(=O)C(=O)Nc1cccc(C(F)(F)F)c1	none
COC(=O)C1CC(=O)N(c2ccc(C)cc2)C1 (stereo not given)	GRK2 inh 94 | GRK2 CP1 inactive | FAM quench CP1 inactive
CCc1ccc(NC(=O)CNC(=O)c2nn(-c3ccc(OC)cc3)c(=O)c3ccccc23)cc1	none
O=C(O)c1cccc2cc(-c3ccccc3)oc(=O)c12	none | GRK2 CP1 inactive | FAM quench CP1 inactive
COc1ccc(NC(=O)CCS(=O)(=O)c2ccc(Br)s2)cc1	GRK2 inh 87.0 | GRK2 CP1 42.7 | Aptamer quench inactive | FAM quench CP1 inactive | FAM quench DR inactive
COc1ccc(CCNC(=O)c2cc(=O)c3cc(C)ccc3o2)cc1OC	none
COc1cc2c3c(c1OC)C1(C=CC(=O)C=C1)CC3N(C(=O)c1ccccc1)CC2 (stereo not given)	GRK2 inh 70 | GRK2 CP1 inactive | FAM quench CP1 inactive
O=C(NCCCn1ccnc1)/C(=C\c1cccnc1)NC(=O)c1ccco1	none
CC(=O)Nc1cccc2c1C(=O)N(c1cccc(OC(C)=O)c1)C2=O	none
O=C(C[n+]1cccc(CO)c1)Nc1nc2ccccc2s1	GRK2 inh 42 | GRK2 CP1 inactive | FAM quench CP1 inactive
